D1 mod = D1 dopamine receptor (human) allosteric modulation. actives 5.9% (n = 58,000). B-score at 10 µM. P21728. HEK293 D1, CRE-luciferase, dopamine EC30 potentiation; actives deviate in either direction;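 active = luminescence count or its row- and column-corrected plate score outside the 99.7% band of the plate's sample wells, on either side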
Target sequence (P21728 whole entry, looked up): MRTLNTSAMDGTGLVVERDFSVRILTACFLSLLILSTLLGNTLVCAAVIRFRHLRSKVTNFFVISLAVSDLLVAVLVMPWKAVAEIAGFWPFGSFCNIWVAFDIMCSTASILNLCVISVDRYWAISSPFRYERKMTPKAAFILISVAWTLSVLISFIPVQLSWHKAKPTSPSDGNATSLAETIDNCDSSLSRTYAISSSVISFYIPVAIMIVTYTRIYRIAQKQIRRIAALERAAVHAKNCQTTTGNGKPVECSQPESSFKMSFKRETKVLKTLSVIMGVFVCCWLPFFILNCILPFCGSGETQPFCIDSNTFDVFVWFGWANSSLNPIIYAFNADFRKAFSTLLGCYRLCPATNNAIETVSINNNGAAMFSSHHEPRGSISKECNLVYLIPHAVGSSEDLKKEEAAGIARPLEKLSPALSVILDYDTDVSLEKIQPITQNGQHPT
EphB4 antag = EphB4-ephrin-B2 interaction antagonism; P54760; EphB4 LBD / TNYL-RAW-Alexa532 peptide, fluorescence polarization; inhibition, % at 7 µM; actives 0.15% (n = 97,000); AID 720;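 active = inhibition above the screen-wide mean inhibition plus 3 SD, cut at about 15% in these data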;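 also: 0% = DMSO wells and 100% = excess unlabeled TNYL-RAW peptide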
hDAT+cocaine = changed human dopamine transporter uptake under cocaine IC80; Q01959; LLC-PK1 hDAT cells, [14C]-dopamine uptake with cocaine IC80; actives deviate in either direction; B-score at 10 µM; actives 1.3% (n = 110,000); AID 449768;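 active = Z score or B-score, a plate-position-corrected score, falls beyond the plate's 99.7% confidence bounds, in either direction; inactive = both scores lie inside the 99.7% bounds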;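 also: scored against the spread of the other compound wells on the same plate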
D1 mod confirm = confirmation of human D1 dopamine receptor allosteric modulators; actives 88% (n = 2,200); shares compounds with D1 mod; HEK293 D1 CRE-luciferase, dopamine EC30 potentiation; hits give high values; luminescence at 10 µM;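 active = luminescence in either of two replicates above the same-plate mean plus 3 SD of the low-dose dopamine control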
D1 ag no DA = secondary test of D1 modulators: activity without dopamine; HEK293 D1 CRE-luciferase, luminescence, no dopamine; hits give high values; actives 0.8% (n = 1,900); luminescence at 10 µM; shares compounds with D1 mod; AID 646; in the data active = luminescence above about 3900
Isoprot counter = isoproterenol response counter-screen activity for D1 modulators; calls only at 10 µM; actives 63% (n = 2,200); HEK293 D1 CRE-luciferase, isoproterenol EC30 counter-screen; shares compounds with D1 mod;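 active = luminescence in either replicate above plate mean of wells with a partly effective reference agonist dose plus 3 SD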;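 also: isoproterenol raises cAMP through native beta-adrenoceptor Gs so signal bypasses D1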
* hit, by the source's call; i = inactive; x = not tested or not shown; + = active, no number. Many of the other results were omitted from the sample, so hits are more common in it than they were.

SMILES	D1 mod	EphB4 antag	hDAT+cocaine	D1 mod confirm	D1 ag no DA	Isoprot counter
CC(=O)NCCc1c[nH]c2ccc(O)cc12	x	x	-0.4	x	x	x
COC(=O)c1cc(NC(=O)CSc2nc(C)cc(=O)[nH]2)cc(C(=O)OC)c1	2.9*	0	-0.55	6652*	1452	i
COc1ccc(CCn2c(C)cc3c(c2=O)C(c2ccc4c(c2)OCO4)C(C#N)=C(N)O3)cc1OC (stereo unspecified)	11*	x	2.6*	14224*	1632	+
COc1ccc(CCNc2oc(-c3ccco3)nc2C#N)cc1	3.8	4	-0.0049	x	x	x
COc1ccc(NS(=O)(=O)c2cccc(-c3nnc4n3CCCCC4)c2)cc1	x	-6	0.28	x	x	x
Cc1onc(-c2ccccc2)c1C(=O)Oc1cccnc1	6.7*	-2	0.052	13128*	1560	+
Cc1ccc(Cn2c(C(CO)Nc3nc(-c4ccc(F)cc4)cs3)nc3ccccc32)cc1 (stereo unspecified)	x	x	1.6	x	x	x
COC(C[C@@H](O)[C@@H](C)[C@@H](O)COCc1ccccc1)OC	x	x	-0.5	x	x	x
CC(C)Sc1nc2c(c(=O)n1-c1ccc(F)cc1)SCC2	11*	-11	-0.062	23632*	1816	+
CCN(CC)CCN(C)Cc1ccc(Br)cc1	x	-4	1	x	x	x
COc1ccccc1C(c1nnnn1Cc1ccccc1)N1CCN(C2CCCC2)CC1 (stereo unspecified)	x	2	-0.068	x	x	x
CCCCC(=O)NC1(C(F)(F)F)C(=O)N(CC(C)C)C2=C1C(=O)CC(C)(C)C2 (stereo unspecified)	x	-6	-1.6	x	x	x
O=C(c1ccco1)N1CCN(C(=O)c2cccc3c2C(=O)N(Cc2cccnc2)C3)CC1	-0.41	4	-0.39	x	x	x
Cc1ccccc1OCC(=O)Nc1sc(C(=O)Nc2cccc(C)c2C)c(C)c1C#N	x	-3	-0.19	x	x	x
Cc1cnc(N)c2c(=O)oc3ccccc3c12	9.8*	-7	-1.6	17776*	x	+
CCCC(c1nnnn1C1CCCC1)N1CCN(C(=O)c2ccco2)CC1 (stereo unspecified)	3.4*	5	-0.35	5248	1512	i
Nc1ncnc2c1ncn2CCOc1ccccc1	4.9*	-1	-0.44	6344*	1408	i
Cc1c(SCCO)c(=O)[nH]c2cc3c(cc12)OCO3	x	2	-0.055	x	x	x
O=C1C=CCC(/C=C/c2ccccc2)O1 (stereo unspecified)	x	x	-1.2	x	x	x
O=c1[nH]c2cc3c(cc2cc1C(c1nnnn1C1CCCC1)N1CCSCC1)OCCO3 (stereo unspecified)	6.9*	-8	x	10448*	1784	i
CC(C)c1cc(N2CCN(C(=O)c3ccco3)CC2)n2c(nc3ccccc32)c1C#N	6*	3	0.1	8868*	x	+
CC12CC(NC(=O)N1c1cccc(C(=O)NCc3ccccc3)c1)c1ccccc1O2 (stereo unspecified)	x	-5	x	x	x	x
COc1ccc(OC)c(C2C(C(=O)c3cccs3)=C(O)C(=O)N2CCN(C)C)c1 (stereo unspecified)	-0.11	-6	-0.022	x	x	x
CCCNC(=O)COC(=O)c1ccccc1OCc1ccc(Cl)cc1	x	-2	0.19	x	x	x
CC(Oc1ccc(F)cc1)C(=O)Nc1sc2c(c1C(=O)NCc1cccnc1)CCCC2 (stereo unspecified)	x	4	2	x	x	x
SMILES	D1 mod	EphB4 antag	hDAT+cocaine	D1 mod confirm	D1 ag no DA	Isoprot counter
C=CCn1c(NCCO)nc2sc3c(c2c1=O)CCC3	11*	x	-0.019	6332	1628	i
COc1cc([C@H]2[C@@H]3CCCC[C@]3(O)CCN2CC(=O)Nc2ccc(C)cc2)ccc1O	x	8	0.61	x	x	x
COc1ccc(-c2[nH]c(-c3ccc4c(c3)OCO4)nc2-c2ccccc2)cc1	x	0	-1.7	x	x	x
FC(F)(F)c1cccc(-c2ccc(-c3csnn3)o2)c1	24*	-7	-0.22	5424	1700	i
CCCCNC(=O)CS(=O)Cc1nc(-c2cccc(C)c2)oc1C (stereo unspecified)	0.076	-7	-0.9	x	x	x
O=C(NCCCNC(=O)c1cccs1)c1cccs1	-0.2	-2	-0.42	x	x	x
Cc1cccc2cc(CN(CC3CCCO3)C(=O)c3cccnc3)c3nnnn3c12 (stereo unspecified)	5.5*	14	2.4	15420*	x	+
N#Cc1c(N)sc2c1CCCCCC2	5.8*	x	-0.097	13464*	1508	i
COc1ccc(-c2nnc(SCC(=O)N3CCCC3)o2)cc1OC	0.19	9	0.21	x	x	x
Clc1ccc(OCc2nn3c(C4CCCCC4)nnc3s2)cc1	1.9	0	1.3	x	x	x
Cc1cccc(C)c1OC(=O)CN(c1ccc(Cl)cc1)S(C)(=O)=O	x	8	0.32	x	x	x
O=C(NCCNC(=O)C(c1ccccc1)c1ccccc1)c1ccco1	5.3*	-2	0.79	6392*	x	i
Clc1cccc(Cl)c1C1=NOC(c2nnc(-c3ccccc3)o2)C1 (stereo unspecified)	x	x	-0.13	x	x	x
O=C(Nc1ccc(N2CCOCC2)cc1)c1ccncc1	x	-6	-0.22	x	x	x
Cc1ccc(C(O)c2nc3ccccc3n2C(C)C)cc1 (stereo unspecified)	x	-5	x	x	x	x
CCCn1nc(NS(C)(=O)=O)c2cc3cccc(C)c3nc21	16*	-2	-0.29	16772*	1876	+
COc1ccc(-c2nnc(SCC#CCO)o2)cc1OC	15*	-2	0.48	16500*	1544	+
CCOC(=O)N1CCN(C(=O)c2noc(C(C)C)c2[N+](=O)[O-])CC1	x	x	-0.19	x	x	x
CN(Cc1ccccc1)S(=O)(=O)c1ccc(C(=O)Nc2nnc(C3CC3)o2)cc1	-0.81	-1	-0.58	x	x	x
Cc1ccc(/C=C/C(=O)c2cc(Br)ccc2OC(=O)c2ccco2)cc1	x	9	0.81	x	x	x
CCN1C(=O)N[C@@H](c2cccc(C(F)(F)F)c2)[C@@H](C(=O)OC)[C@H]1C	x	x	0.57	x	x	x
CCCN1C(=O)c2ccccc2NC1c1ccc(OC)cc1OC (stereo unspecified)	0.12	1	-0.041	x	x	x
COc1ccc(NC(=O)CSc2nc3ccccc3c(=O)n2CCNC(C)=O)c(OC)c1	0.018	8	0.13	x	x	x
COC(=O)c1nc(N)sc1-c1ccccc1	11*	-6	-0.028	21800*	1648	+
O=C(Nc1ccccc1-c1ccccc1)C1CCCN(c2ncccn2)C1 (stereo unspecified)	-0.3	1	-0.98	x	x	x
SMILES	D1 mod	EphB4 antag	hDAT+cocaine	D1 mod confirm	D1 ag no DA	Isoprot counter
Cc1ccc(CNc2nc3ccccc3n3nnnc23)cc1	3.4*	x	0.23	15516*	1588	i
O=c1[nH]c2c(s1)C(c1ccccc1)C1C3CCC(C3)C1S2 (stereo unspecified)	17*	11	-0.03	21364*	x	+
COc1ccc(Cn2c(SC)nc3ccccc32)cc1[N+](=O)[O-]	x	-1	0.93	x	x	x
CCOC(=O)C1CCN(C(=O)c2ccco2)CC1	4.4*	3	-0.15	4108	1740	i
COC(=O)c1cc(OC)c(OC)cc1NC(=O)c1ccc(C)o1	x	4	0.32	x	x	x
CCOc1ccc(C(=O)NCc2ccco2)cc1	x	x	0.78	x	x	x
CCCn1c(NCc2ccco2)nc2c1c(=O)n(C)c(=O)n2C	x	5	-0.23	x	x	x
COc1ccc(N2C(=O)N(Cc3cccc(F)c3)c3ccccc3S2(=O)=O)cc1	x	x	1.2	x	x	x

High-throughput results as filed in PubChem.
